Drawing on PubChem BioAssay (Tox21), this text covers Potency and max response for 19 compounds.

Test [1] can be described thus: qHTS RealTime-Glo MT Cell Viability Assay in HepG2 cells - 40 hour (AID 1224870). Note: nearly all actives have a fitted effect of over 50% in size. The gist of the method: (§1)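 Real-time viability: cells seeded at 600 per well together with NanoLuc and cell-permeant prosubstrate, compounds added after 5 h incubation. Luminescence tracked at 0, 8, 16, 24, 32 and 40 h of exposure.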
On the technique in general: qHTS replaces the single test concentration by a dilution series.

Test [2] in a line: A CellTox Green Cytotoxicity Assay to monitor cytotoxicity in HEK293 cells - 40 hour (AID 1224871). Note: nearly all actives have a fitted effect of over 45% in size. Note: potency is the fitted concentration of half-maximal effect. In a few lines:
(§2)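 Each value comes from one timepoint of a single continuous run in which HEK293 cells with CellTox Green were exposed to compound for up to 40 h at 37 C, dye fluorescence rising with cell death.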

The nature of test [3]: qHTS RealTime-Glo MT Cell Viability Assay in HEK293 cells - 16 hour (AID 1224872). Note: nearly all actives have a fitted effect of over 50% in size. Note: potency is the fitted concentration of half-maximal effect. In a few lines: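 HEK293 cells seeded with NanoLuc/prosubstrate reagent, rested 5 h at 37 C, then dosed and kept at 37 C up to 40 h. Nonlytic real-time luminescence from viable cells read at 0, 8, 16, 24, 32 and 40 h.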
Test [4] can be described thus: qHTS RealTime-Glo MT Cell Viability Assay in HepG2 cells - 8 hour (AID 1224873). Note: nearly all actives have a fitted effect of over 55% in size. The gist of the method: as §1
The nature of test [5]: qHTS RealTime-Glo MT Cell Viability Assay in HEK293 cells - 40 hour (AID 1224874). Note: nearly all actives have a fitted effect of over 50% in size. Note: potency is the fitted concentration of half-maximal effect. The settings on record: RealTime-Glo luminescence; max response: stronger effect = lower value. In a few lines:
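qHTS format; HEK293 cells with NanoLuc/prosubstrate reagent, 37 C/5% CO2 for 5 h pre-dosing; compounds 23 nL in DMSO; luminescence at each time point reflects viable cells.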

Test [6] can be described thus: A CellTox Green Cytotoxicity Assay to monitor cytotoxicity in HEK293 cells - 24 hour (AID 1224875). Note: nearly all actives have a fitted effect of over 45% in size. Note: potency is the fitted concentration of half-maximal effect. The gist of the method:
as §2

The nature of test [7]: A CellTox Green Cytotoxicity Assay to monitor cytotoxicity in HepG2 cells - 16 hour (AID 1224876). Note: nearly all actives have a fitted effect of over 45% in size. Note: potency is the fitted concentration of half-maximal effect. The gist of the method:
(§3)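 Continuous culture of HepG2 cells with a membrane-impermeant DNA dye; rising fluorescence marks dead cells. Compound exposure lasted up to 40 h at 37 C, with reads every 8 h from 0 h.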

Test [8] in a line: qHTS RealTime-Glo MT Cell Viability Assay in HepG2 cells - 32 hour (AID 1224877). Note: nearly all actives have a fitted effect of over 55% in size. In a few lines:
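HepG2 cells (600/well) were dispensed with RealTime-Glo reagents, incubated 5 h at 37 °C, then treated with compounds in DMSO for up to 40 h. Nonlytic NanoLuc luminescence reflecting viable cells was read at each stated time point.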

Test [9] is described as follows: A CellTox Green Cytotoxicity Assay to monitor cytotoxicity in HepG2 cells - 24 hour (AID 1224878). Note: nearly all actives have a fitted effect of over 45% in size. Note: potency is the fitted concentration of half-maximal effect. The gist of the method: as §3
Test [10] in a line: A CellTox Green Cytotoxicity Assay to monitor cytotoxicity in HepG2 cells - 40 hour (AID 1224879). Note: nearly all actives have a fitted effect of over 40% in size. Note: potency is the fitted concentration of half-maximal effect. In a few lines: as §3

Values joined by “and” are separate entries in the source; they are usually repeats but may differ in a detail not shown here. Equal values may be shown once. Inconclusive results are not listed. The source holds several records for some structures; these can differ, active in one and inactive in another. Active and inactive are the calls of the source. Calls come from the whole dose curve; as a rule, active = well fitted curve in the direction sought with a large enough effect in the repeat runs; inconclusive = weak or mixed curves; inactive = no such curve, though single readings can be large; an effect the other way counts as inactive or inconclusive.
% is set by controls: 0 for no effect and ±100 for the full control effect.

Take `CCCCOCCO`: the Potency entry in test [1], in [2], in test [3], in test [4], in test [6] and in [7] was “inactive” throughout. The Potency result in test [8], in test [9] and in [10] was “inactive” throughout. Moreover, in test [5], the max response was 3.58% (inactive) and 5.47% (inactive).

For `CN(CCOc1ccc(CC2SC(=O)NC2=O)cc1)c1ccccn1` (stereo not given), the Potency entry in [1], in test [2], in test [3], in [4], in test [6] and in test [7] was “inactive” each time. The Potency result in test [8], in test [9] and in test [10] was “inactive” in each case. For the same compound, in [5], the max response was -1.82% (inactive).

Take `CCc1ccc(O)cc1`: the Potency entry in test [1], in test [2], in [3], in test [4], in test [6] and in test [7] was “inactive” each time. The Potency result in [8], in test [9] and in test [10] was “inactive” each time. Besides, the max response in test [5] was 3.14% (inactive) and 3.17% (inactive).

`Nc1c(S(=O)(=O)O)cc(Br)c2c1C(=O)c1ccccc1C2=O`: the Potency result in [1], in test [2], in test [3], in [4], in test [6] and in test [7] was “inactive” in each case. In addition, the Potency result in test [8], in [9] and in [10] was “inactive” each time. In addition, the max response in [5] is 0.275% (inactive) and -15.6% (inactive).

As for `CC(C)(N=C=O)c1cccc(C(C)(C)N=C=O)c1`, the Potency entry in [1], in test [2], in test [3], in test [4], in [6] and in test [7] was “inactive” in each case. In addition, the Potency result in test [8], in test [9] and in [10] was “inactive” each time. For the same compound, the max response in test [5] is 0.966% (inactive).

As to `Oc1ccc2ccccc2c1`, the Potency result in test [1], in test [2], in [3], in test [4], in test [6] and in test [7] was “inactive” throughout. For the same compound, the Potency entry in test [8], in test [9] and in test [10] was “inactive” in each case. The max response in test [5] was 17.4% (inactive) and 0.276% (inactive).

Turning to `CC1=C(/C=C/C(C)=C/C=C/C(C)=C/CO)C(C)(C)CCC1`, the Potency result in [1], in test [3], in [4], in [6], in test [7] and in [8] was “inactive” each time. In addition, the Potency entry in test [9] and in test [10] was “inactive” each time. Further, the max response in test [5] was -27.5% (inactive) and -20.7% (inactive).

In the case of `O=[N+]([O-])C(CO)(CO)CO`, the Potency result in test [1], in test [2], in [3], in test [4], in [6] and in test [7] was “inactive” in each case. For the same compound, the Potency entry in test [8], in test [9] and in [10] was “inactive” throughout. For the same compound, the max response in [5] was 10.8% (inactive).

`Cn1c([N+](=O)[O-])cnc1COC(N)=O`: the Potency entry in [1], in [2], in [3], in test [4], in [6] and in test [7] was “inactive” throughout. The Potency result in test [8], in test [9] and in test [10] was “inactive” in each case. Moreover, the max response in test [5] is 0.779% (inactive) and 12.4% (inactive).

In the case of `CC#C[C@]1(O)CC[C@H]2[C@@H]3CCC4=CC(=O)CCC4=C3[C@@H](c3ccc(N(C)C)cc3)C[C@@]21C`, the Potency result in [1], in [2], in test [4], in test [6], in test [7] and in [9] was “inactive” throughout. Moreover, the Potency entry in [10] is “inactive”. Also, the Potency in [3] and in test [5] was 49 µM (active) in each case.

As for `CCCCC(CC)COC(=O)/C=C\C(=O)OCC(CC)CCCC` (stereo not given), the Potency result in [1], in [2], in [3], in test [6], in test [7] and in test [8] was “inactive” each time. The Potency result in test [9] and in test [10] was “inactive” throughout. For the same compound, the max response in [5] was 1.02% (inactive) and -3.16% (inactive).

Turning to `O=S(=O)(O)CCS`, the Potency result in test [1], in test [2], in test [3], in [4], in test [6] and in [7] was “inactive” in each case. Further, the Potency entry in test [8], in [9] and in [10] was “inactive” throughout. The max response in test [5] was 0.917% (inactive) and -2.58% (inactive).

As to `O=C1CCCCC1`, the Potency result in test [1], in test [2], in test [3], in test [4], in test [6] and in test [7] was “inactive” each time. Also, the Potency result in [8], in [9] and in [10] was “inactive” in each case. In addition, in test [5], the max response was 4.63% (inactive) and 22.1% (inactive).

Consider `ClC1=C(Cl)C(Cl)(Cl)C(Cl)=C1Cl`, for which the Potency result in [1], in test [4], in test [7], in [8] and in test [9] was “inactive” each time. Moreover, the Potency was 12.4 µM (active) and 34.7 µM (active) in test [2]; 34.9 µM (active) in test [5]; 38.9 µM (active) in test [6]; 22 µM (active) in [10].

`C=C(C)C(=O)OCC(CC)(COC(=O)C(=C)C)COC(=O)C(=C)C`: the Potency entry in [1], in test [3], in test [4] and in test [8] was “inactive” each time. The Potency result in test [2] was “inactive and 42.9 µM (active)”; in test [7], “inactive and 42.9 µM (active)”; in test [9], “inactive and 38.2 µM (active)”; in test [10] it was “inactive and 42.9 µM (active)”. In test [5], the max response is 2.46% (inactive) and 6.81% (inactive).

As for `OCCOCCOCCOCCO`, the Potency entry in test [1], in test [2], in [3], in test [4], in test [6] and in [7] was “inactive” in each case. The Potency result in test [8], in [9] and in [10] was “inactive” each time. Also, the max response in [5] was 0.824% (inactive) and 6.75% (inactive).

In the case of `CCCCNC(N)=O`, the Potency entry in [1], in test [2], in [3], in test [4], in test [6] and in test [7] was “inactive” in each case. For the same compound, the Potency result in [8], in test [9] and in [10] was “inactive” in each case. In addition, in [5], the max response was 5.63% (inactive) and 4.35% (inactive).

Turning to `C/C=C(C)/C=C/C=C(C)C`, the Potency result in [1], in [2], in [3], in test [4], in [6] and in test [7] was “inactive” in each case. Also, the Potency result in test [8], in test [9] and in test [10] was “inactive” in each case. The max response in test [5] is -28.6% (inactive) and 16.8% (inactive).

Regarding `CC1CC(OC(=O)c2ccccc2O)CC(C)(C)C1` (stereo not given), the Potency entry in [1], in test [3], in test [4], in test [6], in test [7] and in [8] was “inactive” throughout. The Potency entry in test [9] and in test [10] was “inactive” each time. Further, the Potency in test [2] was 48.5 µM (active) and inactive. Also, in test [5], the max response was -10.4% (inactive) and -7.39% (inactive) and -13.1% (inactive).
